SMN2 splice enh – enhancers of SMN2 splice variant expression; HEK293 SMN2-luciferase splicing reporter, luminescence, 30-36 h; Potency, µM (titrated, usually from 46.1 µM), usual class: activators; hit rate 2.8% among 210,000; AID 1458; note: nearly all actives have a fitted effect of over 55% in size
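HEK293 cells carry an SMN2 minigene-luciferase reporter in which exon 7 inclusion puts luciferase in frame. Cells were seeded at 2000 cells/well, attached for 10-12 hours, then exposed to compounds for 30-36 hours at 37C before ONE-Glo luminescence.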
NPC1 prom act – NPC1 promoter activation | Huh7 NPC1 promoter luciferase reporter, 24 h | Potency, µM (titrated, usually from 9.22 µM), hits mostly activators | hit rate 2.4% among 320,000; note: nearly all actives have a fitted effect of over 60% in size
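Readout is luciferase luminescence, reflecting NPC1 promoter activation in stably transfected Huh7 cells after 24 h compound exposure at 37 °C in reduced-serum medium with 10% FBS.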
ELG1 genotox – genotoxicity induction in ELG1-luciferase HEK293T cells; HEK293T ELG1-luciferase reporter, luminescence, 16 h; Potency, µM (doses to about 46 µM), most hits filed as activators; hit rate 1.3% among 330,000; note: nearly all actives have a fitted effect of over 60% in size
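After overnight (16 hr) compound treatment at 37 °C, ELG1-luciferase HEK293T cells were lysed with ONE-Glo; luminescence quantified 30 min later at room temperature.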
KinaseGlo FLuc – blocks Kinase-Glo luciferase, a counter-screen artifact. Q27757. Kinase-Glo luciferase, ATP luminescence, 8 min. Potency, µM (top dose mostly 38.3 µM), actives largely listed as inhibitors. hit rate 0.28% among 200,000; note: nearly all actives have a fitted effect of over 60% in size
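Compounds were added to a substrate mix at pH 7.2 (50 mM imidazole, 10 uM ATP, within the enzyme's linear range), followed by Kinase-Glo detection reagent; luminescence was measured after 8 minutes at ambient temperature.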
FLuc counter – inhibits or activates purified firefly luciferase, miR-21 counter-screen. purified FLuc, Km substrates, luminescence inhibition. Potency, µM (doses to about 57.5 µM), hits mostly inhibitors. hit rate 6.9% among 360,000; note: nearly all actives have a fitted effect of over 55% in size
Target sequence (P08659 whole entry, looked up): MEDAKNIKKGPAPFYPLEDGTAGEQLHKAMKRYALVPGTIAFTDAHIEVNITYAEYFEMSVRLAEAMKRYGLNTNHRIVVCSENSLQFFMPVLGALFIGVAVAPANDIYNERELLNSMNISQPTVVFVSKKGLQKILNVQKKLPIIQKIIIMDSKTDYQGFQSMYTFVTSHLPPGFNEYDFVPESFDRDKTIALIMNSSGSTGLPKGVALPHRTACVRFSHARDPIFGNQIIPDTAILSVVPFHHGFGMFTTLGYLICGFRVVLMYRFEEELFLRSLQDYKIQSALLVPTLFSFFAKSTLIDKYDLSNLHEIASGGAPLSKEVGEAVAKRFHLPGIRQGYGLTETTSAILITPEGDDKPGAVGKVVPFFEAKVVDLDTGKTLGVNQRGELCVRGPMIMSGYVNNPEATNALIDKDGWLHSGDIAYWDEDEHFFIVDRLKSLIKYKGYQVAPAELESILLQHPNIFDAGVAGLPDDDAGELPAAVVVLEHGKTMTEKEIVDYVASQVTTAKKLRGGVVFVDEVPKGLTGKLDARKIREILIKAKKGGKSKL
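Purified P. pyralis luciferase, 10 nM final, with Km-level 10 uM D-luciferin and 10 uM ATP in 50 mM Tris acetate pH 7.5, 10 mM Mg acetate, 0.01% Tween-20, 0.05% BSA; 6-point qHTS titration about 60 µM downward; luminescence read.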
Rab9 promoter act – activates the Rab9 promoter. Huh7 Rab9 promoter-luciferase reporter, luminescence, 24 h. Potency, µM (series often up to 9.22 µM), hits mostly activators. hit rate 2.8% among 320,000. AID 485297; note: nearly all actives have a fitted effect of over 60% in size
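Luminescence read-out: Huh7 cells stably expressing Rab9-luciferase, treated 24 h with compound at 37 °C, then lysed with luciferase reagent for 10 min at ambient before reading.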
Large screens that a line does not name were inactive. Compounds with a hit are over-represented: about 7.5% of the library has one in this group of screens. Calls come from the whole dose curve; as a rule, active = well fitted curve in the direction sought with a large enough effect; inconclusive = small, poorly fitted or top-dose-only effect, or another doubt; inactive = no such curve, though single readings can be large; an effect the other way counts as inactive or inconclusive.

COC(=O)c1ccccc1OCC(=O)NC1CCCCC1	ELG1 genotox 20.6µM, FLuc counter inconclusive
Cc1ccc2oc(/N=C(\N)NC(=O)C(C)(C)C)nc2c1	FLuc counter 0.076µM (no result: SMN2 splice enh, KinaseGlo FLuc)
CCCNc1ncnc2nc[nH]c12	none
CCn1ncc(S(=O)(=O)NCc2ccccc2Cl)c1C	none (no result: SMN2 splice enh, KinaseGlo FLuc)
O=C(O)c1cccc(-n2cc(-c3cccc(C(F)(F)F)c3)cn2)c1	NPC1 prom act 0.32µM, ELG1 genotox inconclusive, FLuc counter 1.2µM, Rab9 promoter act 0.35µM (no result: SMN2 splice enh, KinaseGlo FLuc)
CCc1ccc(C(=O)COC(=O)c2ccccc2OC)cc1	NPC1 prom act 2.2µM, ELG1 genotox inconclusive, FLuc counter 0.48µM, Rab9 promoter act 3.2µM (no result: SMN2 splice enh, KinaseGlo FLuc)
CCCCOc1ccc(C(=O)NCC2(N3CCN(C)CC3)CCCCC2)cc1	none (no result: SMN2 splice enh, NPC1 prom act, ELG1 genotox, KinaseGlo FLuc, Rab9 promoter act)
Cc1onc(-c2ccccc2)c1C(=O)N=C(N)c1ccc(C(F)(F)F)cc1	NPC1 prom act inconclusive (no result: SMN2 splice enh, KinaseGlo FLuc)
O=C(COc1ccc(Cl)cc1Cl)N/N=C/c1cccnc1	none (no result: SMN2 splice enh, KinaseGlo FLuc)
Brc1ccc(/C=N/Nc2ncnc3c2cnn3Cc2ccccc2)cc1	none
CCOC(=O)Cc1nnc(NC(=O)c2ccccc2OC)s1	FLuc counter 17µM
CCN(CC)CCCNC(=O)c1ccc2nc(CCc3ccccc3)oc2c1	none (no result: SMN2 splice enh, NPC1 prom act, ELG1 genotox, KinaseGlo FLuc, Rab9 promoter act)
CCOC(=O)CNC(=O)CSc1nc(Cc2ccccc2)nc2ccccc12	none (no result: SMN2 splice enh, KinaseGlo FLuc)
O=C(O)Cc1ccc(NC(=O)C(c2ccccc2)c2ccccc2)cc1	none (no result: SMN2 splice enh)
Cc1cc(C=C2C(=O)c3ccccc3C2=O)c(C)n1-c1ccc(C(=O)O)cc1	FLuc counter 19µM (no result: SMN2 splice enh, KinaseGlo FLuc)
Cc1ccc(/C=C2/Sc3ccc(C(=O)N4CCN(C)CC4)cc3NC2=O)cc1	FLuc counter 15µM (no result: SMN2 splice enh, KinaseGlo FLuc)
CCOC(=O)CCN(c1ccccc1)S(=O)(=O)c1cc(-c2cc(C)no2)ccc1C	none (no result: SMN2 splice enh, NPC1 prom act, ELG1 genotox, KinaseGlo FLuc, Rab9 promoter act)
Cc1cccc(C(=O)NC2CCN(C(=O)NCc3ccccc3)CC2)c1	none (no result: SMN2 splice enh, KinaseGlo FLuc)
O=C1ON=C(c2ccccc2)/C1=C/c1ccc(O)cc1	ELG1 genotox inconclusive, FLuc counter inconclusive (no result: SMN2 splice enh, KinaseGlo FLuc)
Cc1nc(N2CCCCC2)c2sc(=S)n(C)c2n1	ELG1 genotox 20.6µM
Nc1sc(-c2ccccc2)cc1C(=O)N/N=C/c1ccc(Cl)cc1	FLuc counter 6µM (no result: SMN2 splice enh, KinaseGlo FLuc)
Cc1ccc(-c2cc(N)n3nc(-c4ccc(C)cc4)cc3n2)cc1	none
c1ccc(N2CCN(c3nc4cc5c(cc4s3)OCO5)CC2)cc1	SMN2 splice enh inconclusive, NPC1 prom act 0.794µM, FLuc counter 1.07µM, Rab9 promoter act 0.708µM
COc1ccc(C(=O)C(O)C(c2ccc(C)cc2)N2CCOCC2)cc1OC (stereo unspecified)	none (no result: SMN2 splice enh, KinaseGlo FLuc)
Nc1nonc1C(=O)N/N=C\c1cc2c(cc1Cl)OCO2	FLuc counter inconclusive (no result: SMN2 splice enh, KinaseGlo FLuc)
O=C(NCc1ccco1)c1ccc(Oc2ccccc2)cc1	ELG1 genotox inconclusive, FLuc counter 24µM
CC(=Nc1ccc(Br)cc1)c1sc2ccccc2c1O	NPC1 prom act 3.2µM, ELG1 genotox 3.7µM, FLuc counter 1.3µM, Rab9 promoter act 3.2µM (no result: SMN2 splice enh, KinaseGlo FLuc)
COCCNC(=O)COc1ccc(C)cc1C	none
Cc1cc(C)c(NC(=O)Cn2nnc3sc4c(c3c2=O)CCC(C(C)(C)C)C4)c(C)c1 (stereo unspecified)	none (no result: NPC1 prom act, ELG1 genotox, KinaseGlo FLuc, Rab9 promoter act)
Cc1ccccc1/C=N/N1CCN(c2ccccc2)CC1	SMN2 splice enh inconclusive, FLuc counter 17µM
CCOC(=O)c1ccc(NC(=O)C2=C(C)Nc3nc(SCc4ccc(Cl)cc4)nn3C2c2ccc(OC)cc2)cc1 (stereo unspecified)	none (no result: NPC1 prom act, ELG1 genotox, KinaseGlo FLuc, Rab9 promoter act)
Cc1ccc(C(=O)COc2ncnc3cc(Cl)ccc23)cc1	FLuc counter inconclusive (no result: SMN2 splice enh, KinaseGlo FLuc)
O=c1nc(N/N=C/c2c[nH]c3ccccc23)cn[nH]1	NPC1 prom act 2.51µM, ELG1 genotox 10.3µM, FLuc counter 12µM, Rab9 promoter act 2µM (no result: SMN2 splice enh, KinaseGlo FLuc)
COc1cccc(Nc2ncnc3nc[nH]c23)c1	SMN2 splice enh 12.6µM, NPC1 prom act inconclusive, FLuc counter 19µM, Rab9 promoter act inconclusive
COc1ccc(/C=C2\SC(=NCc3ccccc3)NC2=O)cc1	none
COc1ccc2oc(-c3ccc(C)c(NC(=O)COc4cc(C)cc(C)c4)c3)nc2c1	none (no result: NPC1 prom act, ELG1 genotox, KinaseGlo FLuc, Rab9 promoter act)
Cc1nc(-c2ccccn2)sc1C(=O)Nc1ccc(F)cc1F	ELG1 genotox inconclusive, Rab9 promoter act 4µM
CC(=O)Nc1ccc2nc(C3CC3)n(Cc3ccc(Cl)cc3)c(=O)c2c1	SMN2 splice enh 10µM, NPC1 prom act 3.5µM, ELG1 genotox inconclusive, FLuc counter 21µM, Rab9 promoter act 3.5µM
CCCCc1nc2cc(C(=O)N(C)CCc3cn[nH]c3)ccc2o1	FLuc counter inconclusive (no result: SMN2 splice enh, KinaseGlo FLuc)
O=C(NCc1ccc2c(c1)OCO2)Nc1ccc(Cl)cc1	ELG1 genotox inconclusive (no result: SMN2 splice enh, KinaseGlo FLuc)

Screening results deposited in PubChem by National Center for Advancing Translational Sciences (NCATS).
